Here are results for 14 compounds from PubChem BioAssay (NCATS).

The assay can be described thus: qHTS Assay for Lipid Storage Modulators (AID 1519). For activity change, negative = inhibition: % is set by controls: 0 for no effect and ±100 for the full control effect. To be noted: Drosophila S3 cells, BODIPY lipid droplet/cell ratio, laser cytometry, cells loaded with oleic acid; for activity change, negative = inhibition: at 57.5 µM (top of the series). The text has this: NIH Molecular Libraries Probe Production Centers Network [MLPCN]
NIH Chemical Genomics Center [NCGC]
Assay Submitter (PI): Beller, Mathias; Max-Planck-Institut fur Biophysikalische Chemie
NCGC Assay Overview: Storing lipids as a reservoir for energy or the anabolism of elementary metabolites is a common feature of probably all cells and is conserved from bacteria to humans. The universal cellular lipid storage organelle is the so-called lipid storage droplet (LD). Although ubiquitous, LDs share a simple structure composed of a hydrophobic core that harbors the storage lipids, which is shielded by a droplet-specific phospholipid monolayer to which proteins are attached. The current model of LD biogenesis involves an incorporation of the lipid core into the membrane leaflets of the endoplasmic reticulum (ER) followed by a subsequent budding-like maturation of a LD, which ultimately pinches off. Once released, LD volume can increase by localized lipogenesis or fusion of existing droplets. Storage lipids are re-mobilized enzymatically by lipase activity. Lipase regulation in the adipocyte is heavily studied and involves multiple components including catecholamine signaling, the LD-associated proteins Perilipin and comparative gene identification-58 (CGI-58) and at least two lipases named hormone sensitive lipase (HSL) and adipocyte triglyceride lipase (ATGL). LD regulation outside of the adipocyte is poorly understood and only few components are known. However, there is an urgent need to learn more about ectopic fat depots as mislocalized storage of lipids, for example in the liver or muscle, is an eminent health problem associated with insulin resistance or the metabolic syndrome. We developed a laser-scanning cytometer assay to enable 1,536-well screening and combined the results of the small molecules screen with an RNAi database based on lipid storage.
NCGC Assay Protocol Summary:
We dispensed 4 uL of cells at 1.25 x 10^6 cells/mL into LoBase Aurora COC 1,536-well plates (black walled, clear bottom) with a bottle-valve solenoid-based dispenser (Aurora) to obtain 5,000 cells/well. Triacsin C (Sigma-Aldrich T-4540), an inhibitor of long-chain fatty acyl CoA synthetase that blocks synthesis of triglycerides, was used as a positive control for lipid under-storage. A total of 23 nL of compound solution of different concentrations were transferred to the assay plates using a Kalypsys pin tool equipped with a 1,536-pin array containing 10-nL slotted pins (FP1S10, 0.457-mm diameter, 50.8 mm long; V&P Scientific). One microliter of oleic acid (400 uM) was added, and the plate was lidded with stainless steel rubber gasket lined lids containing pinholes. […] Fluorescence was detected by excitation of the fluorophores with a 488-nm laser on an Acumen Explorer (TTP Lab Tech). The total intensity in channel 1 (500-530 nm) reflected lipid droplet accumulation. […] The ratio of the total intensity in PMT channel 1 over total intensity of channel 3 was also calculated. Percent activity was computed relative to an internal control (100% inhibited lipid droplet deposition due to the presence of 20 uM Triacsin C), which was added to 32 wells/plate.

[1] abbreviates: measured here: cell count channel max response.
Setting [2] is: measured here: lipid channel max response.

Several values for one entry are separate records, joined by “and”; a condition that tells them apart may be missing. Equal values may be shown once. Results filed as inconclusive are left out. Activity calls are given as the source filed them. Calls come from the whole dose curve.

Take `CC1O[C@@H](O[C@@H]2C(O)C[C@H](O[C@@H]3C(O)C[C@@H](OC4CC[C@@]5(C)C6CC(O)[C@@]7(C)C(C8=CC(=O)OC8)CC[C@@]7(O)C6CC[C@@H]5C4)OC3C)OC2C)CC(O)[C@H]1O` (some centres not stated): the activity change, negative = inhibition was 7.91% (inactive). In addition, the max response under setting [1] amounted to 11.2%. Besides, the max response under setting [2] amounted to 22.9%.

Take `CCCCCCCCCCCC(=O)O[C@H](CC(=O)O)C[N+](C)(C)C`: the activity change, negative = inhibition was -2.15% (inactive). Further, under setting [1], the max response was -5.13%. The max response under setting [2] was -11.1%.

In the case of `N[C@H](CCC(=O)N[C@H](CSN=O)C(=O)NCC(=O)O)C(=O)O`, the activity change, negative = inhibition is 1.5% (inactive). In addition, under setting [1], the max response stood at 13.2%. The max response under setting [2] was determined as 16.6%.

Regarding `CCS(=O)(=O)N(C)[C@@H]1c2cc(C#N)ccc2OC(C)(C)[C@H]1O`, the activity change, negative = inhibition is 2.68% (inactive) and 2.28% (inactive). Also, the max response under setting [1] was 17.8% and 15.2%. Besides, the max response under setting [2] is 22.1% and 18.9%.

For `CC(=O)O[C@H](CC(=O)O)C[N+](C)(C)C`, the activity change, negative = inhibition was 5.24% (inactive). For the same compound, the max response under setting [1] was determined as 15%. For the same compound, the max response under setting [2] came out at 18.1%.

Regarding `N[C@H](C(=O)O)c1cccc(O)c1`, the activity change, negative = inhibition was 7.87% (inactive). Further, under setting [1], the max response turned out to be 12.7%. Moreover, the max response under setting [2] turned out to be 24.7%.

With `CC(C)SC(=N)N`, the activity change, negative = inhibition was -0.874% (inactive). Moreover, the max response under setting [1] turned out to be 1.11%. Moreover, the max response under setting [2] is -3.81%.

For the compound `CCCCCCCCCCCCCCCC(=O)NC(C)C`, the activity change, negative = inhibition is 0.0182% (inactive). In addition, the max response under setting [1] is -14.5%. Under setting [2], the max response is -16.6%.

As for `C[C@@H]1C[C@@H]2[C@H]3CCC4=CC(=O)C=C[C@]4(C)[C@]3(F)[C@@H](O)C[C@@]2(C)[C@@]1(O)C(=O)CO`, the activity change, negative = inhibition was -3.85% (inactive). Besides, the max response under setting [1] amounted to 8.23%. Moreover, the max response under setting [2] worked out at 2.65%.

In the case of `CN(C)CCCSc1ccccc1NC(=O)/C=C\c1ccccc1`, the activity change, negative = inhibition was 4.73% (inactive). In addition, the max response under setting [1] was determined as 14.3%. Besides, the max response under setting [2] worked out at 23.1%.

For the compound `Nc1c(S(=O)(=O)O)cc(Nc2ccc(Nc3nc(Cl)nc(Nc4ccc(S(=O)(=O)O)cc4)n3)c(S(=O)(=O)O)c2)c2c1C(=O)c1ccccc1C2=O`, the activity change, negative = inhibition was -0.911% (inactive). In addition, under setting [1], the max response was -15%. Moreover, the max response under setting [2] was -16.5%.

Consider `Cc1nc(N=Nc2cc(S(=O)(=O)O)ccc2S(=O)(=O)O)c(COP(=O)(O)O)c(C=O)c1O`, for which the activity change, negative = inhibition was -1.5% (inactive). The max response under setting [1] was -2.46%. Also, under setting [2], the max response was -2.68%.

As for `COc1cc(OC)c2ccc(=O)oc2c1`, the activity change, negative = inhibition was 13.4% (inactive). Also, the max response under setting [1] came out at 9.58%. In addition, the max response under setting [2] was 25.2%.

Consider `NC1(C(=O)O)CC(C(=O)O)C1` (configuration not stated), for which the activity change, negative = inhibition is 5.41% (inactive). Moreover, the max response under setting [1] came out at 2.35%. The max response under setting [2] stood at 10.2%.
